These results are taken from PubChem BioAssay (EPA / NIEHS).

SMILES strings stand for the structures. Activity calls are given as the source filed them. How the source made its calls: active means hit-call score of the fitted dose curve at least 0.9, where 1 is the maximum; inactive means score below 0.9.

Read-out in the first test: TIMP1, TIMP1 (gene 7076)
Briefly: LTEA_HepaRG_TIMP1: Life Technologies and Expression Analysis (LTEA) Assay for TIMP1 using HepaRG (AID 2283534).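 On outcome: TaqMan qRT-PCR signal normalized to ACTB GAPDH and POLR2A housekeeping genes.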 Conditions: mRNA level, 48 h; actives raise or lower the signal. In short, it runs like this:
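Bidirectional change in TIMP1 transcript versus 0.5% DMSO, measured by TaqMan qRT-PCR with three housekeeping genes for normalization. HepaRG human liver cells dosed 48 h in duplicate, top concentration 100 uM with half-log dilutions.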
`Clc1ccc(C(Cl)(Cl)Cl)cc1`: the molecule was called inactive.

On to `CCCCCCCCCc1ccc(O)cc1`, for which the call was inactive.

`NS(=O)(=O)C(F)(F)C(F)(F)C(F)(F)C(F)(F)C(F)(F)C(F)(F)C(F)(F)C(F)(F)F`: the AC50 was 12.4 µM (active).

Regarding `CC(C)(O)C(=O)Nc1ccc([N+](=O)[O-])c(C(F)(F)F)c1`, the molecule was called inactive.

As for `O=C(O)C(F)(F)C(F)(F)C(F)(F)C(F)(F)C(F)(F)F`, the result was inactive.

For `O=S(=O)(O)C(F)(F)C(F)(F)C(F)(F)C(F)(F)F`, the molecule was called inactive.

`ClC1=C(Cl)[C@]2(Cl)[C@@H]3[C@H]4C[C@H]([C@@H]5O[C@H]45)[C@@H]3[C@@]1(Cl)C2(Cl)Cl`: the call was inactive.

With `Cc1cc2c3c(c1)C(c1ccccc1)=N[C@@H](NC(=O)c1ccncc1)C(=O)N3CC2`, the call was inactive.

Take `N#Cc1ccc(N(CC(N)=O)CC(F)(F)F)cc1C(F)(F)F`: the call was inactive.

With `Cc1ccc(O)c(C)c1`, the outcome was inactive.

On to `CCCN(CCC)N=O`, for which the call was inactive.

Take `CN(C)c1nc(=O)n(C2CCCCC2)c(=O)n1C`: the outcome was inactive.

Take `COS(=O)(=O)OC`: the call was inactive.

Turning to `CCCCCCOC(=O)c1ccccc1C(=O)OCCCCCC`, the call was inactive.

Consider `O=C(O)C(F)(F)C(F)(F)C(F)(F)C(F)(F)C(F)(F)C(F)(F)C(F)(F)C(F)(F)C(F)(F)F`, for which the AC50 was 91.7 µM (active).

On to `CO/C=C(/C(=O)OC)c1ccccc1COc1cccc(C(F)(F)F)n1`, for which the AC50 is 26.8 µM (active).

With `O=NN(c1ccccc1)c1ccccc1`, the molecule was classed as inactive.

`CCC(C)(CC)c1cc(NC(=O)c2c(OC)cccc2OC)on1`: the outcome was inactive.

As to `CC#Cc1cc(C)nc(Nc2ccccc2)n1`, the result was inactive.

For the molecule `C[C@]12CCC(=O)C=C1CC[C@@H]1[C@@H]2CC[C@@]2(C)[C@H]1CC[C@]2(C)O`, the molecule was called inactive.

Regarding `ClC1=C(Cl)[C@]2(Cl)[C@@H]3[C@@H]4C[C@@H]([C@H]5O[C@@H]45)[C@@H]3[C@@]1(Cl)C2(Cl)Cl`, the call was inactive.

For `CCOP(=S)(OCC)SCSC(C)(C)C`, the molecule was classed as inactive.

For `CCC(=O)O[C@H]1CC[C@H]2[C@@H]3CCC4=CC(=O)CC[C@]4(C)[C@H]3CC[C@]12C`, the call was inactive.

As for `CC(c1ccc(O)cc1)(c1ccc(O)cc1)c1ccc(O)cc1`, the AC50 was 85.3 µM (active).

Consider `CCNc1nc(NC(C)C)nc(SC)n1`, for which the result was inactive.

For `O=C(N[C@H]1CN2CCC1CC2)c1cc2ccoc2cn1`, the result was inactive.

Consider `O=S(=O)(O)C(F)(F)C(F)(F)C(F)(F)C(F)(F)C(F)(F)C(F)(F)F`, for which the molecule was called inactive.

With `COc1ccc(O)c(C(C)(C)C)c1`, the molecule was classed as inactive.

Take `Cc1ccccc1[N+](=O)[O-]`: the molecule was classed as inactive.

In the case of `CCOC(=O)C(O)(c1ccc(Cl)cc1)c1ccc(Cl)cc1`, the molecule was classed as inactive.

Regarding `Oc1ccc(Cl)cc1Cl`, the result was inactive.

Read-out in another test: Tumor necrosis factor receptor 1 (TNFRSF1A), TNFRSF1A (gene 7132)
Kind of test: LTEA_HepaRG_TNFRSF1A: Life Technologies and Expression Analysis (LTEA) Assay for Tumor necrosis factor receptor 1 (TNFRSF1A) using HepaRG (AID 2283535). Conditions: mRNA level, 48 h; actives raise or lower the signal. An outline of the steps:
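mRNA measured by qRT-PCR (TaqMan, Fluidigm arrays) against ACTB/GAPDH/POLR2A housekeepers after 48 h chemical exposure of HepaRG cells. Top concentration 100 uM, half-log 8-point series, duplicates; vehicle 0.5% DMSO, both fit directions.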
Regarding `Clc1ccc(C(Cl)(Cl)Cl)cc1`, the outcome was inactive.

In the case of `CCCCCCCCCc1ccc(O)cc1`, the outcome was inactive.

Take `NS(=O)(=O)C(F)(F)C(F)(F)C(F)(F)C(F)(F)C(F)(F)C(F)(F)C(F)(F)C(F)(F)F`: the AC50 is 29.4 µM (active).

Turning to `CC(C)(O)C(=O)Nc1ccc([N+](=O)[O-])c(C(F)(F)F)c1`, the molecule was called inactive.

On to `O=C(O)C(F)(F)C(F)(F)C(F)(F)C(F)(F)C(F)(F)F`, for which the molecule was called inactive.

Consider `O=S(=O)(O)C(F)(F)C(F)(F)C(F)(F)C(F)(F)F`, for which the call was inactive.

Regarding `ClC1=C(Cl)[C@]2(Cl)[C@@H]3[C@H]4C[C@H]([C@@H]5O[C@H]45)[C@@H]3[C@@]1(Cl)C2(Cl)Cl`, the result was inactive.

Regarding `Cc1cc2c3c(c1)C(c1ccccc1)=N[C@@H](NC(=O)c1ccncc1)C(=O)N3CC2`, the call was inactive.

`N#Cc1ccc(N(CC(N)=O)CC(F)(F)F)cc1C(F)(F)F`: the outcome was inactive.

For the molecule `Cc1ccc(O)c(C)c1`, the molecule was classed as inactive.

Regarding `CCCN(CCC)N=O`, the result was inactive.

With `CN(C)c1nc(=O)n(C2CCCCC2)c(=O)n1C`, the molecule was classed as inactive.

As to `COS(=O)(=O)OC`, the call was inactive.

`CCCCCCOC(=O)c1ccccc1C(=O)OCCCCCC`: the molecule was called inactive.

Take `O=C(O)C(F)(F)C(F)(F)C(F)(F)C(F)(F)C(F)(F)C(F)(F)C(F)(F)C(F)(F)C(F)(F)F`: the AC50 is 78 µM (active).

On to `CO/C=C(/C(=O)OC)c1ccccc1COc1cccc(C(F)(F)F)n1`, for which the AC50 is 4.97 µM (active).

`O=NN(c1ccccc1)c1ccccc1`: the AC50 is 80.2 µM (active).

For the molecule `CCC(C)(CC)c1cc(NC(=O)c2c(OC)cccc2OC)on1`, the outcome was inactive.

In the case of `CC#Cc1cc(C)nc(Nc2ccccc2)n1`, the outcome was inactive.

As for `C[C@]12CCC(=O)C=C1CC[C@@H]1[C@@H]2CC[C@@]2(C)[C@H]1CC[C@]2(C)O`, the AC50 was 45.8 µM (active).

With `ClC1=C(Cl)[C@]2(Cl)[C@@H]3[C@@H]4C[C@@H]([C@H]5O[C@@H]45)[C@@H]3[C@@]1(Cl)C2(Cl)Cl`, the molecule was called inactive.

In the case of `CCOP(=S)(OCC)SCSC(C)(C)C`, the outcome was inactive.

On to `CCC(=O)O[C@H]1CC[C@H]2[C@@H]3CCC4=CC(=O)CC[C@]4(C)[C@H]3CC[C@]12C`, for which the molecule was called inactive.

Consider `CC(c1ccc(O)cc1)(c1ccc(O)cc1)c1ccc(O)cc1`, for which the molecule was called inactive.

In the case of `CCNc1nc(NC(C)C)nc(SC)n1`, the molecule was classed as inactive.

Take `O=C(N[C@H]1CN2CCC1CC2)c1cc2ccoc2cn1`: the result was inactive.

In the case of `O=S(=O)(O)C(F)(F)C(F)(F)C(F)(F)C(F)(F)C(F)(F)C(F)(F)F`, the molecule was classed as inactive.

Consider `Cc1ccccc1[N+](=O)[O-]`, for which the call was inactive.

As for `CCOC(=O)C(O)(c1ccc(Cl)cc1)c1ccc(Cl)cc1`, the call was inactive.

For `Oc1ccc(Cl)cc1Cl`, the result was inactive.
